{"source": "PubChem BioAssay (EPA / NIEHS)", "note": "The source made the active and inactive calls. How the source made its calls: active means hit-call score of the fitted dose curve at least 0.9, where 1 is the maximum; inactive means score below 0.9."}
{"read-out": "Plasminogen activator inhibitor-1 (PAI1), SERPINE1 (gene 5054)", "experiment": "BSK_MyoF_PAI1: BioMAP Diversity Plus: MyoF Assay for Plasminogen activator inhibitor-1 (PAI1) Biomarker Activity (AID 2284256)", "details": "primary human lung fibroblasts", "protocol": "BSK_MyoF is a cell-based, multiplexed-readout assay that uses lung fibroblasts, […], with measurements taken at 24 hours after chemical dosing in a microplate: 96-well plate.BSK_MyoF_PAI1 is an assay component measured in the BSK_MyoF assay. It measures PAI-1 antibody related to regulation of gene expression using ELISA technology.Data from the assay component BSK_MyoF_PAI1 was analyzed at the endpoint, BSK_MyoF_PAI1, in the positive analysis fitting direction relative to DMSO as the negative control and baseline of activity. Using a type of binding reporter, gain or loss-of-signal activity can be used to understand protein changes. To generalize the intended target to other relatable targets, this assay endpoint is annotated to the 'cytokine' intended target family, where the subfamily is 'plasmogen activator inhibitor'.\nThe levels of cell surface (or secreted, indicated by the prefix \"s\") biomarker endpoints were measured by ELISA. Overt cytotoxicity to cells in confluent adherent cultures (all systems other than the BT system) was assessed by measuring total protein levels using sulforhodamine B (SRB) staining in parallel cultures at the time of biomarker measurements, indicated as SRB endpoints. For proliferation assays for adherent cell types, individual cell types are cultured at sub-confluence and relative cell numbers quantified by SRB staining at time points optimized for each system (48 h: 3C and CASM3C systems; 72 h: BT and HDF3CGF systems; 96 h: SAg system). SRB was performed by staining cells with 0.1% SRB after fixation with 10% TCA and reading wells at 560 nm.Viability and proliferation of PBMC (T cells) was quantified by Alamar Blue reduction for the SAg and BT systems. For PBMC viability (referred to as PBMC Cytotoxicity within the assay endpoint names), cells were plated (75,000/well in a 96-well plate) and then chemical samples added for 1 h before addition of activators, SEB and TSST-1 (20 ng/mL final concentration each). Cells were incubated for 90 h. Then, Alamar Blue (20 uL/well) (Invitrogen, Cat DAL1100) was added for 6 h, and the plates were read with a fluorescence microplate reader at 546/580 nm (excitation/emission). For PBMC proliferation, cells were plated and activated as above but incubated for only 16 h prior to addition of Alamar Blue. Plates were read after 6 h."}
{"compound": "O=c1c2ccccc2oc2ccccc12", "outcome": "inactive"}
{"compound": "S=C(NC1CCCCC1)NC1CCCCC1", "outcome": "inactive"}
{"compound": "CCO[Si](CCCN=C=O)(OCC)OCC", "outcome": "inactive"}
{"compound": "O=C(Nc1ccccc1SSc1ccccc1NC(=O)c1ccccc1)c1ccccc1", "outcome": "inactive"}
{"compound": "CCCCCCCCc1ccc(Nc2ccc(CCCCCCCC)cc2)cc1", "outcome": "inactive"}
{"compound": "CC1OC1C1CCC2(C)OC2C1", "note": "(configuration not stated)", "outcome": "inactive"}
{"compound": "c1ccc(-c2ccccn2)nc1", "outcome": "inactive"}
{"compound": "CCCCNc1ccc(NCCCC)c2c1C(=O)c1ccccc1C2=O", "outcome": "inactive"}
{"compound": "C=CC=CC=CCCCCC", "outcome": "inactive"}
{"compound": "C#CC1(O)CC[C@H]2[C@@H]3CCC4=CCCC[C@@H]4[C@H]3CC[C@@]21C", "note": "(some centres not stated)", "AC50": "32 µM (active)"}
{"compound": "CCCCCCCCCCCCCCCC[N+](C)(C)CC", "AC50": "2.65 µM (active)"}
{"compound": "C=CCOc1c(Br)cc(Br)cc1Br", "AC50": "26.6 µM (active)"}
{"compound": "C=CCOCC(O)CCl", "note": "(configuration not stated)", "outcome": "inactive"}
{"compound": "N#[N+]c1ccc2c(S(=O)(=O)[O-])cccc2c1O", "outcome": "inactive"}
{"compound": "CC(C)C(=O)C(C)C", "outcome": "inactive"}
{"compound": "COc1ccc2nc(N)sc2c1", "outcome": "inactive"}
{"compound": "C/C=C\\C/C=C/CCCCCCCCOC(C)=O", "AC50": "20 µM (active)"}
{"compound": "COCc1c(C(C)C)nc(C(C)C)c(/C=C/[C@@H](O)C[C@@H](O)CC(=O)O)c1-c1ccc(F)cc1", "AC50": "0.15 µM (active)"}
{"compound": "O=Nc1ccc(O)cc1", "outcome": "inactive"}
{"compound": "CCOc1nc(F)cc2nc(S(=O)(=O)Nc3c(Cl)cccc3C(=O)OC)nn12", "outcome": "inactive"}
{"compound": "CC(C)(c1cc(Br)c(OCCO)c(Br)c1)c1cc(Br)c(OCCO)c(Br)c1", "AC50": "9.61 µM (active)"}
{"compound": "CCCCC(CC)COC(=O)c1ccccc1O", "note": "(configuration not stated)", "outcome": "inactive"}
{"compound": "CCCCC/C=C\\C/C=C\\CCCCCCCC(=O)OC", "outcome": "inactive"}
{"compound": "c1ccc2c(c1)ccc1cc3c(ccc4ccccc43)cc12", "outcome": "inactive"}
{"compound": "C=CC(=O)OCC(Br)CBr", "note": "(configuration not stated)", "AC50": "7.93 µM (active)"}
{"compound": "O=C(Cl)c1cc(C(=O)Cl)cc(C(=O)Cl)c1", "AC50": "39.1 µM (active)"}
{"compound": "c1ccc2c(c1)ccc1ncccc12", "outcome": "inactive"}
